Screening data from PubChem BioAssay.
3T3 cytotox: cytotoxic compounds in NIH 3T3 cells; NIH 3T3 viability, CellTiter-Glo ATP luminescence, 48-72 h; Potency, µM (titrated, usually from 96.7 µM), usual class: inhibitors; 94,000 tested, 4.3% active; note: nearly all actives have a fitted effect of over 55% in size
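Cells were seeded at 400 per well, treated with pin-transferred compound, and kept 48 or 72 hr at 37 °C before CellTiter-Glo addition and luminescence imaging of cellular ATP.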
Luciferase inh: inhibitors of firefly (Photinus pyralis) luciferase | purified P. pyralis luciferase, luminescence, biochemical | AID 1347043 | 76,000 tested, 2.5% active | P08659 | Potency, µM (titrated, usually from 115 µM), actives largely listed as inhibitors; note: nearly all actives have a fitted effect of over 65% in size
Target sequence (P08659 whole entry, looked up): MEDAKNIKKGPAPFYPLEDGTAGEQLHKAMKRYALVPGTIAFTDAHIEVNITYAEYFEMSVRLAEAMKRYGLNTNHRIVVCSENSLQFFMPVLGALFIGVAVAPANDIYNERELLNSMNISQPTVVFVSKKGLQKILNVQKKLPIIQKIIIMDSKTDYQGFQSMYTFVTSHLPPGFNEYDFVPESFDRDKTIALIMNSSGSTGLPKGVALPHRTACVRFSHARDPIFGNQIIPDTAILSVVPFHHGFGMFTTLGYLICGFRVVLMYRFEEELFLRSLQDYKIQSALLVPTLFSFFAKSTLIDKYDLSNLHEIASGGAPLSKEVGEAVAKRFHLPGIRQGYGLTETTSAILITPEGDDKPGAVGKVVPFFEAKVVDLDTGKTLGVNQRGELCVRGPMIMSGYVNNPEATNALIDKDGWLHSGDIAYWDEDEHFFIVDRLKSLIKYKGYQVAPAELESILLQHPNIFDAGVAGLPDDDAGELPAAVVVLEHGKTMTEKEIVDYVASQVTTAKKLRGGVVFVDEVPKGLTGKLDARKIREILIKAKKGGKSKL
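Cell-free enzyme assay, 10nM P. pyralis luciferase, luciferin and ATP each at 10uM. Inhibition profiled over a 6-point titration, read as luminescence.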
HEK cytotox: HEK 293 cell cytotoxicity; 94,000 tested, 6.6% active; Potency, µM (series often up to 115 µM), usual class: inhibitors; HEK 293 viability, ATP luminescence (CellTiter-Glo), 48-72 h; note: nearly all actives have a fitted effect of over 60% in size
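Pintool-delivered compounds were incubated with HEK 293 cells (250 cells/well) at 37 degree Celsius for 48 or 72 hr. ATP-dependent luminescence (CellTiter-Glo) then reported remaining viable cells.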
hNpr1 antagonist: human Npr1 receptor antagonism; Potency, µM (series often up to 46.3 µM), hits mostly inhibitors; HEK293 hNpr1 GloSensor cGMP, ANP-stimulated luminescence; 76,000 tested, 1.6% active; calls by dose curve; note: nearly all actives have a fitted effect of over 60% in size
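Compound pre-incubated 30 min at room temperature on GloSensor-loaded HEK293 cells stably carrying hNpr1 and the pGS-40F cGMP biosensor. Stimulation uses hNppA at 0.1 nM final; luminescence is taken at baseline and 20 min post-agonist.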
Hits are given with their value; - = inactive; ? = inconclusive; . = no result given. This is a sample that favours compounds with a hit; in the whole collection about 11% have one here. Unless noted, calls come from the whole dose curve; as a rule, active = well fitted curve in the direction sought with a large enough effect; inconclusive = small, poorly fitted or top-dose-only effect, or another doubt; inactive = no such curve, though single readings can be large; an effect the other way counts as inactive or inconclusive.

SMILES	3T3 cytotox	Luciferase inh	HEK cytotox	hNpr1 antagonist
Cc1ccccc1-c1cccc(CN2CCOC(CCN)C2)c1 (centres undefined)	20µM	-	?	-
Cc1noc(-c2ccc3c(c2)OCO3)c1C(=O)NCc1cc(F)cc(F)c1	?	-	32µM	-
COc1cccc(C(=O)N2CCN(C(=O)c3nc4cccnc4n(Cc4ccccc4OC)c3=O)CC2)c1	-	.	-	.
COc1ccc(-c2cc(N3CCC(NC(=O)c4ccc(Cl)cc4)C3)n[nH]2)cc1 (centres undefined)	?	-	?	-
CC(C)(C)c1cnc([C@@H]2COCCN2Cc2ccccc2O)[nH]1	-	-	-	-
CCc1ccccc1NC(=O)Cn1c(N2CCN(c3ccccc3)CC2)nc(C)cc1=O	-	-	-	-
COc1ccc(-c2ccc3c(c2)C(=O)N2CCN(C(=O)c4cccc(F)c4)C[C@@H]2C(=O)N3)cc1	-	?	?	-
COc1cccc(CNC(=O)C23CCC=C2N(C2CCCC2)C(=O)CC3)c1OC (centres undefined)	-	.	?	.
CNC(=O)c1cccc(-c2ccc(C(C)(C)C#N)cc2)n1	?	-	?	-
COc1ccc(NC(=O)CN2C(=O)NC(c3ccc(Cl)cc3)C3=C2COC3=O)cc1Cl (centres undefined)	25.1µM	?	?	-
CCN(CC)c1ccc(NC(=O)CCn2ccn3nc4c(c3c2=O)CCCC4)c(C)c1	39.8µM	-	?	-
Cc1cc(Cn2cc3c4c(cccc42)[C@H](CC(C)C)N[C@H](C(=O)NC2CCC2)C3)no1	?	-	79.4µM	-
COc1ccc(C(=O)N2CCc3nc(-c4ccccc4)nc(-c4ccc(Cl)cc4)c3C2)cc1	?	.	22µM	.
CN1Cc2nc(NCc3ccccc3)ccc2OCC1=O	?	-	?	?
Cn1nc(CN2CCOCC2)c2c1CCN(S(=O)(=O)c1ccc3c(c1)CCC3)C2	-	.	-	.
Cc1c(F)cccc1NC(=O)N1CCCC(c2noc(COc3ccccc3)n2)C1 (centres undefined)	?	11.2µM	?	-
COCCN1C(=O)CS(=O)(=O)C12CCN(C(=O)Cc1ccc(Cl)cc1)CC2	-	-	-	-
COc1cccc(C(=O)N2CCC(N(C)C3CCOCC3)CC2)c1	-	-	-	-
O=C1CC2(CCN(C(=O)C3CCN([S+](=O)([O-])c4cccs4)CC3)CC2)Oc2ccccc2N1	?	.	28µM	.
COc1ccc2[nH]cc(CCNC(=O)C3Cn4cccc4C(=O)N3Cc3ccccc3)c2c1 (centres undefined)	-	-	-	-
COc1cccc(CN2CCc3c(cc(C(=O)Nc4ccc(C)cc4C)n3C)C2)c1	?	15.8µM	?	-
O=C(CN1C(=O)NC2(CCS(=O)(=O)CC2)C1=O)Nc1ccc2c(c1)OCCO2	-	35µM	-	-
COCC(=O)N1CCc2cn(CC(C)C)c3cccc(c23)C1	?	-	79.4µM	-
COc1cccc(NC(=O)c2c(C)oc3ccn(Cc4ccc(F)cc4)c(=O)c23)c1	-	-	?	-
O=C(c1ccccc1OCC1CCCN(Cc2c[nH]c3ccccc23)C1)N1CCCCC1 (centres undefined)	?	.	50µM	.
SMILES	3T3 cytotox	Luciferase inh	HEK cytotox	hNpr1 antagonist
O=C(NC1CCCCC1)c1ccc2nnc(-c3cc(C(F)(F)F)cc(C(F)(F)F)c3)n2c1	31.6µM	.	35.5µM	.
COc1ccc(C(=O)Nc2ccc3c(c2)CN(Cc2cccc(OC)c2OC)C(=O)CO3)cc1OC	-	-	?	-
CN1CCC2(C1)CN(CC1CCOCC1)c1ccc(C(=O)NCCOc3ccccc3)cc12 (centres undefined)	32µM	-	?	-
O=C(C1CCCN(c2nccc(Nc3ccccc3F)n2)C1)N1CCOCC1 (centres undefined)	-	.	?	.
CCN(Cc1ccc(C)o1)C(=O)c1ccc2nc(-c3ccc(F)cc3)cn2c1	?	39.8µM	?	-
Cc1noc2c(NCCc3ccccn3)cc(-c3ccccn3)nc12	?	-	56.2µM	-
CN1C[C@@H](NC(=O)c2ccccn2)C[C@H]1c1nc(-c2ccc(OC(F)(F)F)cc2)no1	?	-	79µM	-
Cc1ccc(NC(=O)CC2CCCN(c3cnn(CC4CC4)c(=O)c3)C2)cc1C (centres undefined)	40µM	-	?	-
COc1ccc(NC(=O)CC2CCCN(c3cnn(CC4CC4)c(=O)c3)C2)cc1 (centres undefined)	28µM	-	?	-
CCC(c1ccccc1)N1Cc2cc(NS(=O)(=O)c3ccc(F)cc3)ccc2OC(C)C1=O (centres undefined)	14.1µM	-	?	-
CCn1c(CO)nnc1C1CC(NC(=O)c2cnc3sccn3c2=O)C1 (centres undefined)	-	-	-	-
Cn1cccc1CN1CCCC(C(=O)NCc2ccccc2)CCNC(=O)CC1 (centres undefined)	?	-	79µM	-
O=C(NCCCc1ccccn1)c1ccc2nc(-c3ccc(F)cc3)cn2c1	?	?	44.7µM	-
COc1ccc(OC)c(NC(=O)Cn2cccc2-c2nc(-c3ccc4c(c3)OCO4)no2)c1	?	-	35µM	-
CCOC(=O)c1cccc(NC(=O)c2c(C)oc3ccn(Cc4ccc(F)cc4)c(=O)c23)c1	?	-	40µM	-
CC(=O)N1CCN(C(=O)C2CCN(Cc3ccccc3-c3cccnc3)CC2)CC1	-	.	-	.
Cc1nc2c(c(-c3ccc(O)cc3)n1)CN(C(=O)C1CCCC1)CC2	?	-	40µM	-
Cc1ccc(-n2c(C3CCN(C(=O)COc4ccc(Cl)cc4)CC3)n[nH]c2=O)cc1	2.8µM	-	-	-
CCN1c2cc(C(=O)Nc3ccc(C)cc3)ccc2C(=O)N2CCCCC21 (centres undefined)	35µM	-	40µM	?
COc1ccc(-c2cc(C(=O)NCC(C)C)c3c(C4CCCN4)nn(C)c3n2)cc1 (centres undefined)	32µM	.	?	.
COCCNC(=O)c1cc(-c2ccc(OC)cc2)nc2c1c(C1CCCN1)nn2C (centres undefined)	?	.	-	.
CO[C@H]1CN(C2CCN(C(=O)CCC3CCCC3)CC2)[C@H]1c1cccnc1	-	.	?	.
O=C(Nc1cccc(C(F)(F)F)c1)N[C@H]1CO[C@H]2[C@@H]1OC[C@H]2OC(=O)Nc1ccccc1	?	-	?	-
C=CCOc1c(OC)ccc2c1CN(CCOC)C(=O)CCN2CC(O)COc1ccccc1 (centres undefined)	-	.	?	.
Fc1ccccc1-c1noc(-c2nc(-c3ccncc3)no2)n1	-	-	-	-
O=C(CC1CCCC1)N1CCCC(c2noc(COc3ccccc3F)n2)C1 (centres undefined)	?	-	?	-
Cc1ccccc1-c1nccn2c(C3CN(Cc4ccc(O)cc4)C3)ncc12	79.4µM	-	?	-
O=C(Nc1cccc(C(F)(F)F)c1)c1nc2c(o1)CCN(CC1CC1)CC2	?	-	?	-
OCCc1ccc(Nc2cnc3ccc(-c4cccc(CO)c4)nn23)cc1	?	?	?	-
O=C(C1CCCN1C(=O)c1ccccc1)N1CCC(c2nc3ccncc3[nH]2)CC1 (centres undefined)	-	.	-	.
